The source made the active and inactive calls.

Assay [1] in a line: small molecules captured by biotinylated probe aFSTL3 – biochemical, small-molecule microarray, fluorescence 635/667, stem cell growth factor project, primary screen (AID 1064).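 Note: measures binding of the biotinylated anti-FSTL3 antibody to printed compounds.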 The conditions noted are these: higher = more signal.
Assay [2] can be described thus: binders from COS7 lysate, DM2A8 probe, primary screen, torsin A project, cell lysate, small-molecule microarray, fluorescence 635/667 (AID 1065). The conditions noted are these: higher = more signal, COS7 lysate expressing mutant human TOR1A.
The nature of assay [3]: small molecules captured by biotinylated probe aFGF2 – biochemical, small-molecule microarray, fluorescence 635/667, stem cell growth factor project, primary screen (AID 1067).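 Note: measures binding of biotinylated aFGF2 protein to printed compounds on slides; z-score merges feature fluorescence and signal-to-noise across triplicate slides.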 The conditions noted are these: higher = more signal.
A short description of assay [4]: small molecules captured by biotinylated probe aFGF10 – biochemical, small-molecule microarray, fluorescence 635/667, stem cell growth factor project, primary screen (AID 1071).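 Note: score merges 667 nm spot intensity and signal to noise from triplicate slides.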 The conditions noted are these: higher = more signal.
The target of assay [5] is Neurogenic locus notch homolog protein 2 (Homo sapiens) (UniProt Q04721). Description: small molecules binding Notch2 protein – biochemical, small-molecule microarray, 635 nm fluorescence, stem cell growth factors, primary screen (AID 1073). To be noted: higher = more signal.
Assay [6] has as its target Pro-neuregulin-1, membrane-bound isoform (Homo sapiens) (UniProt Q02297). Nature of the assay: small molecules binding neuregulin-1 protein – biochemical, small-molecule microarray, fluorescence 635/667, psychiatric disease protein project, primary screen (AID 1075).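 Note: score combines 667 nm spot fluorescence with signal to noise.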 To be noted: NRG1 binding, 635 nm fluorescence, higher = more signal.
The subject of assay [7] is Neuregulin-1 EGF-like domain. Description: small molecules binding NRG1 EGF domain – biochemical, small-molecule microarray, 635 nm fluorescence, primary screen (AID 1081).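 Note: binding of the protein to compounds printed on small-molecule microarray slides.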 To be noted: higher = more signal.
Assay [8] can be described thus: FRG1 expression reporter modulators in myotubes – cell-based, C2C12 myotubes, firefly/Renilla luciferase, luminescence, FRG1 inhibition for FSHD, primary screen (AID 1084). To be noted: FRG1 promoter luciferase, higher = more signal, called active from +8 up or from −8 down.
The nature of assay [9]: small molecules captured by biotinylated probe aFST – biochemical, small-molecule microarray, fluorescence 635/667, stem cell growth factor project, primary screen (AID 1086).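 Note: score merges 667 nm fluorescence with signal-to-noise of each printed compound spot.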 To be noted: higher = more signal.
The nature of assay [10]: binders of probe aHhip on microarray, primary screen, stem cell growth factor project, biochemical, small-molecule microarray, fluorescence 635/667 (AID 1087).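 Note: score merges spot fluorescence at 667nm with spot signal to noise ratio.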 The conditions noted are these: higher = more signal.
Assay [11] has as its system PRMT1 (protein arginine N-methyltransferase 1). Description: small molecules binding arginine methyltransferase PRMT1 – biochemical, small-molecule microarray, 635 nm fluorescence, primary screen (AID 1088).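 Note: binding of Prmt1 protein to compounds spotted on small-molecule microarray slides.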 To be noted: higher = more signal.
The nature of assay [12]: growth effects on S. cerevisiae YJM789 – YJM789 clinical isolate, OD600, 24 h, basal, primary screen (AID 1089).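 Note: growth of clinical yeast isolate S. cerevisiae YJM 789 seeded 1000 cells per well; test concentration not given here.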 The conditions noted are these: higher = more signal, called active from +8 up or from −8 down.
Assay [13] can be described thus: S. pombe growth modifiers, basal conditions – strain 972, OD600, 24 h, no modulator, primary screen (AID 1090).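 Note: basal condition with compound alone and no growth modifier present; test concentration not given here.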 The conditions noted are these: S. pombe 972 growth, higher = more signal, called active from +8 up or from −8 down.
Assay [14] in a line: budding yeast growth modifiers under rapamycin – strain BY4716, OD600, 96 h, primary screen (AID 1091). Note: test concentration not given here. The conditions noted are these: S. cerevisiae BY4716 + rapamycin, higher = more signal, called active from +8 up or from −8 down.
In assay [15] the target is Torsin-1A-interacting protein 2 (Homo sapiens) (UniProt Q8NFQ8). Nature of the assay: small molecules binding lysate-expressed LULL1 – cell lysate, human LULL1 lysate, 635/667 nm fluorescence, primary screen (AID 1092).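 Note: probe is lysate of COS7 cells overexpressing human LULL1; score merges per-feature 667 nm fluorescence with signal-to-noise.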 The conditions noted are these: small-molecule microarray, hLULL1 lysate binding, 635 nm fluorescence; higher = more signal.
Assay [16] in a line: optical density change of DRC41 E. coli – strain DRC41, OD650, 24 h, E. coli filamentation project, primary screen (AID 1093).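 Note: MC1000 strain lacking acrAB efflux and sulA so SOS filamentation is blocked; test concentration not given here.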 To be noted: E. coli DRC41 growth, higher = more signal, called active from +8 up or from −8 down.
Assay [17] in a line: probe aLefty2 binding to arrayed compounds – biochemical, biotinylated probe, 635/667 nm fluorescence, primary screen (AID 1094).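 Note: score merges spot fluorescence near 667 nm with spot signal-to-noise ratio.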 The conditions noted are these: small-molecule microarray, higher = more signal.
Assay [18] concerns Noggin (protein binding on small-molecule microarray). Nature of the assay: small molecules binding Noggin protein – biochemical, 635/667 nm fluorescence, primary screen (AID 1095).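 Note: score merges 667 nm feature fluorescence with signal to noise over triplicate slides.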 The conditions noted are these: 635 nm fluorescence, higher = more signal.
The target of assay [19] is Neurogenic locus notch homolog protein 3 (Homo sapiens) (UniProt Q9UM47). Description: small molecules binding NOTCH3 protein – biochemical, 635/667 nm fluorescence, primary screen (AID 1096). To be noted: small-molecule microarray, 635 nm fluorescence, higher = more signal.
A short description of assay [20]: probe aEGFR binding to arrayed compounds – biochemical, biotinylated probe, 635/667 nm fluorescence, primary screen (AID 1097).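 Note: probe is a biotinylated anti-EGFR antibody binding compounds printed on slides; score combines fluorescence near 667 nm and signal to noise of each spot.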 The conditions noted are these: small-molecule microarray, higher = more signal.

Pro-neuregulin-1, membrane-bound isoform (Homo sapiens), sequence (Q02297 whole entry, looked up, the tested form may be a part, canonical isoform): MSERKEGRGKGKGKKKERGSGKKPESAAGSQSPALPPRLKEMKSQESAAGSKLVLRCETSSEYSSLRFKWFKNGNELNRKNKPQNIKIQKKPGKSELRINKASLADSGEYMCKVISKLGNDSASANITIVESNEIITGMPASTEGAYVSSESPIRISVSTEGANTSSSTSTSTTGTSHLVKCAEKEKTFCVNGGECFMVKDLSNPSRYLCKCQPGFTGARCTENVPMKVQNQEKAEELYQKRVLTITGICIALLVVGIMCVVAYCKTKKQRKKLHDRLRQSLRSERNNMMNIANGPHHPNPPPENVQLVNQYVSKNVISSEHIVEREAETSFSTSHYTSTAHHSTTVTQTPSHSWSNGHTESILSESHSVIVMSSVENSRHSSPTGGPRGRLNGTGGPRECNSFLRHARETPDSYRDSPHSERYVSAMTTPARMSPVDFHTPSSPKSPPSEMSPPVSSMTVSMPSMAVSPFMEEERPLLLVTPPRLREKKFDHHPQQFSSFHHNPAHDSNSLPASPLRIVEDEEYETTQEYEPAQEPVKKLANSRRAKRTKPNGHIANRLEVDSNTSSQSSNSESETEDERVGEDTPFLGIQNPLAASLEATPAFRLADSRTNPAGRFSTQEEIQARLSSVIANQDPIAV
Neurogenic locus notch homolog protein 2 (Homo sapiens), sequence (Q04721 whole entry, looked up, canonical isoform): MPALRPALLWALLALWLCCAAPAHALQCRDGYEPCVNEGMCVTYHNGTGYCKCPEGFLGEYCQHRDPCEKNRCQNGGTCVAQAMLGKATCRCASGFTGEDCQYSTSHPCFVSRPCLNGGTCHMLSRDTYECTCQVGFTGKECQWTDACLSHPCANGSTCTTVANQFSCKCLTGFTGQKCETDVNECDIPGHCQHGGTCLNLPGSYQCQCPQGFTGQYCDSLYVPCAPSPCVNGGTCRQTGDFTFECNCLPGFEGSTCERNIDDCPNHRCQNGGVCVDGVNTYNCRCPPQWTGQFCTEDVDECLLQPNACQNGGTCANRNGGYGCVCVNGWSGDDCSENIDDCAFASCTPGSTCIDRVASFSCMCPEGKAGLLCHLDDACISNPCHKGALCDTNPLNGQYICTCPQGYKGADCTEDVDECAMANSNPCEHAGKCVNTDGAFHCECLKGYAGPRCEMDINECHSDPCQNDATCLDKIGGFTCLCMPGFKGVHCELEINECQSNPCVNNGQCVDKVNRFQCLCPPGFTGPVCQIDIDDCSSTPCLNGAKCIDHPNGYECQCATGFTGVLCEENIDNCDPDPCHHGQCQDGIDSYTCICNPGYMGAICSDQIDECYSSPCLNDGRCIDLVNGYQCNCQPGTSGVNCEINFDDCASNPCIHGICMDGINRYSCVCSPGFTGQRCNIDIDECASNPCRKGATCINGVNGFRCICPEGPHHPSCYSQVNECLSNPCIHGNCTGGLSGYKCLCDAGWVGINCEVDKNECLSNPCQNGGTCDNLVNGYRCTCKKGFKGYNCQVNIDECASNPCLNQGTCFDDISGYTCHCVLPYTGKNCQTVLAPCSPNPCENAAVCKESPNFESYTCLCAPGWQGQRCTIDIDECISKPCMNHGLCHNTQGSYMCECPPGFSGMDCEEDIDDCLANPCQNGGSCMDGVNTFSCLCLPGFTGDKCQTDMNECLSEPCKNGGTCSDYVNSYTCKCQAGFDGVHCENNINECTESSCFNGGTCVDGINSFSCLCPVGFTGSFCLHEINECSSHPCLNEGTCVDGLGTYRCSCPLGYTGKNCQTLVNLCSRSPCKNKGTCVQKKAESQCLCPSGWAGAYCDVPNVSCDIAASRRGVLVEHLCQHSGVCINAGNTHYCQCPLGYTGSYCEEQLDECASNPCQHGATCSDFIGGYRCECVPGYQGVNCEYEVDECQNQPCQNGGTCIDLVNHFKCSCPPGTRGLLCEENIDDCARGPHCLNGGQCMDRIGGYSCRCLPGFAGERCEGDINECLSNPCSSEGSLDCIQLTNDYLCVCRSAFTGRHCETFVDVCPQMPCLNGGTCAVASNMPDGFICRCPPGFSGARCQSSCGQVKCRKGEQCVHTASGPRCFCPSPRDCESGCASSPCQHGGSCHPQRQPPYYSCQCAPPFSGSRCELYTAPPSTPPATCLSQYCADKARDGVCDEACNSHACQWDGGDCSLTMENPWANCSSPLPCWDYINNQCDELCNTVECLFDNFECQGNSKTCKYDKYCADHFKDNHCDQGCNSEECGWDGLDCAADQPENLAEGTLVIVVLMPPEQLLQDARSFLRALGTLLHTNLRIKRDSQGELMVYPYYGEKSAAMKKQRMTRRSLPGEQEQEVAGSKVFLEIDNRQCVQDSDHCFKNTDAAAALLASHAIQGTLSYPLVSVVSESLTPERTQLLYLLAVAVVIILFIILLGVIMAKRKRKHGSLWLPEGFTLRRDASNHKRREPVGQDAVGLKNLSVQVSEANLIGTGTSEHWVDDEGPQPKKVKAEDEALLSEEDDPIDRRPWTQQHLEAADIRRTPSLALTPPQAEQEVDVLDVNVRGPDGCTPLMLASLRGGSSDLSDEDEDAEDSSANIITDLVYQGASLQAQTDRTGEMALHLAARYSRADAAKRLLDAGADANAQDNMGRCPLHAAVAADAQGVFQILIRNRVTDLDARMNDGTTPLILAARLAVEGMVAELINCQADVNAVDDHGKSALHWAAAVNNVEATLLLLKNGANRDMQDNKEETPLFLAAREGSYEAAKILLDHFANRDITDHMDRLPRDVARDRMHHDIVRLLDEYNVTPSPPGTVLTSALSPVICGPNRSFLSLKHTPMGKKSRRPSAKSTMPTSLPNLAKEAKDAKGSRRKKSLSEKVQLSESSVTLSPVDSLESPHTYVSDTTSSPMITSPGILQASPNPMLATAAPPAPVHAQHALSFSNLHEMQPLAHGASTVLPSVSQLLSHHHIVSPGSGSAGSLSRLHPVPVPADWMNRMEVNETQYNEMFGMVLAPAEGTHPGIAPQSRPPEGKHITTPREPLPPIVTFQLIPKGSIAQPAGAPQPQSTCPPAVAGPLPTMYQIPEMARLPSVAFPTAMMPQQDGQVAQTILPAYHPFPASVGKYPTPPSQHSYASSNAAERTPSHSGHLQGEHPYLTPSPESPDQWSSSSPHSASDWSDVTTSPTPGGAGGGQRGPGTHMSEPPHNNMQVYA
Torsin-1A-interacting protein 2 (Homo sapiens), sequence (Q8NFQ8 whole entry, looked up): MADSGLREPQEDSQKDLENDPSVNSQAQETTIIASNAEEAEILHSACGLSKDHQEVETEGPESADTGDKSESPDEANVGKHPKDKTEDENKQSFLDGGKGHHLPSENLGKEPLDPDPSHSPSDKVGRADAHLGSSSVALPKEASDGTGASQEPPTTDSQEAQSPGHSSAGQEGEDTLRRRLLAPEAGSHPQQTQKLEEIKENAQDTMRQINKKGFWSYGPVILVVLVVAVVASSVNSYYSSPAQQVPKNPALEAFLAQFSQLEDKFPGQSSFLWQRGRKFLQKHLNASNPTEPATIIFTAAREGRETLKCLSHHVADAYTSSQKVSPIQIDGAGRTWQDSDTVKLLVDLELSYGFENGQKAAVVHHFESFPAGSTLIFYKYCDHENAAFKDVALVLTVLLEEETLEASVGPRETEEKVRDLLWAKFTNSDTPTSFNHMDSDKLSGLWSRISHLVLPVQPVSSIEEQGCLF

As to `COCCCNC(=O)[C@]1(Cc2ccccc2N=[N+]=[N-])N=C(c2ccc(OCCCO)cc2)O[C@@H]1c1ccccc1CN=[N+]=[N-]`, the composite z-score was 0.201 in assay [1]; 0.157 in assay [2]; 0.182 in assay [3]; 1.05 in assay [4]; 1.68 in assay [5]; 1.49 in assay [6]. The composite z-score in assay [7] was 1.33; in assay [9] it was 1.33; in [10], -0.0296; in assay [11], 1.51; in assay [15] it was 3.18; in [17], 0.465. Moreover, the composite z-score in [18] amounted to 0.579; in assay [19], 1.09; in assay [20] it was 0.606. For the same compound, the z-score in assay [8] is -0.0402 (inactive); in assay [12], -1.24 (inactive); in assay [13], -0.365 (inactive); in [14], 4.94 (inactive); in assay [16], 1.01 (inactive).
In the case of `COc1ccc([Si](C)(C)[C@H]2[C@H](CCO)O[C@@]3(C(=O)N(Cc4cccc(N5C(=O)c6cccc7cccc5c67)c4)c4ccccc43)[C@@H]2C)cc1`, the composite z-score in [1] is 0.0761; in [2], -0.364; in assay [3] it was 0.0253; in assay [4] it was 0.404; in assay [5], -0.136; in [6], 0.795. The composite z-score in assay [7] is 1; in [9], -0.26; in assay [10], -0.212; in assay [11], 1.16; in assay [15], 2.1; in assay [17] it was -0.205. In addition, the figures for the composite z-score in assay [18], in assay [19] and in [20] were 0.492, 0.344 and -0.225, respectively. In addition, the z-score is -1.43 (inactive) in assay [8]; 2.05 (inactive) in assay [12]; 1.23 (inactive) in assay [13]; 36.9 (active) in assay [14]; 0.879 (inactive) in assay [16].
Turning to `C=CC[C@@]1(C(=O)OC)N=C(c2ccc(OCCCO)cc2)O[C@@H]1c1ccccc1CN=[N+]=[N-]`, the composite z-score in assay [1] is 0.0729; in assay [2], 0.0269; in assay [3], -0.116; in assay [4], -0.438; in assay [5], 0.406; in assay [6] it was 0.482. Also, the composite z-score was 1.1 in [7]; 0.166 in assay [9]; -0.199 in assay [10]; 1.3 in assay [11]; 1.41 in assay [15]; 0.0427 in assay [17]. The results for the composite z-score in assay [18], in [19] and in assay [20] were 0.744, -0.159 and -0.0531, respectively. Also, the z-score in assay [8] is -0.484 (inactive); in [12], -3.29 (inactive); in [13] it was -4.42 (inactive); in [14], 6.32 (inactive); in assay [16], 1.21 (inactive).
For the compound `COC(=O)[C@@]1(Cc2ccc(F)cc2)[C@H]2c3cc(C(=O)N(C)C)n(CCCNc4ccc(C(F)(F)F)cc4Cl)c3C[C@H]2CN1C(=O)c1ccccc1`, the composite z-score in assay [1] came out at 0.785; in assay [2] it was 0.34; in assay [3], 0.311; in assay [4], 0.754; in [5], 1.75; in [6], 1.16. The composite z-score in assay [7] is 1.27; in [9], 1.55; in [10] it was -0.114; in assay [11], 1.41; in assay [15], 3.36; in [17], 0.555. Besides, the figures for the composite z-score in [18], in assay [19] and in [20] were 0.282, 1.02 and 0.361, respectively. Also, the z-score in [8] was 0.452 (inactive); in assay [12], 0.406 (inactive); in [13] it was 1.06 (inactive); in assay [14], 5.11 (inactive); in assay [16] it was -1.3 (inactive).
In the case of `O=C1O[C@H](c2ccccc2)[C@H](c2ccccc2)N2[C@H]1[C@@H](C(=O)N1CCCCCCC1)[C@]1(C(=O)Nc3ccc(C#CC4=CCCCC4)cc31)[C@H]2c1ccc(O)cc1`, the composite z-score in [1] was determined as 3.8; in [2] it was 2.87; in [3] it was 1.05; in assay [4], 1.46; in [5] it was 1.84; in assay [6] it was 2.87. In addition, the composite z-score came to 1.54 in assay [7]; 3.41 in assay [9]; 2.58 in [10]; 1.56 in [11]; 5.19 in assay [15]; 1.91 in [17]. For the same compound, the figures for the composite z-score in [18], in [19] and in assay [20] were 2.3, 1.02 and 1.47, respectively. Also, the z-score in [8] was 0.805 (inactive); in assay [12] it was -0.177 (inactive); in assay [13], 0.218 (inactive); in assay [14], 0.791 (inactive); in assay [16], 1.26 (inactive).

Values taken from PubChem BioAssay.
